# Data from PubChem BioAssay AID1159524 (National Center for Advancing Translational Sciences (NCATS), 2015).
# Hit rate of the full screen: of about 410,000 compounds, about 5,100 (1.2%) were called active. Entries that show only a call come without a potency. Inconclusive results (about 8%) are left out. Calls come from the whole dose curve; tested in HEK293T cells. The sample as a whole holds a higher share of actives than the screen did.
# Test: High Throughput Screening for Foot and Mouth Disease Virus Antivirals; note: read-out not given here; nearly all actives have a fitted effect of over 45% in size
# Conditions: FMDV antiviral cell-based qHTS; series mostly up to 57.9 µM
# Potency is the fitted concentration of half-maximal effect.
Compound,Potency,"activity change, negative = inhibition"
COc1ccc(-c2csc3nc(-c4ccccc4F)oc(=O)c23)cc1OC,20 µM (active),–
O=C(CSc1nnc(-c2ccco2)n1CC1CCCO1)c1ccccc1 (stereo not given),inactive,–
Cc1ccc(C)c(N2CCN(C(=O)CCCCCn3c(=S)[nH]c4ccc(N5CCOCC5)cc4c3=O)CC2)c1,3.16 µM (active),–
CCOc1ccc(NC(=O)C2CCCN(C(=O)Nc3ccccc3)C2)cc1 (stereo not given),inactive,–
COc1ccc(CNc2ncncc2-c2ccccc2C)c(OC)c1,inactive,–
COc1cc(Cl)c(C)cc1NC(=O)COC(=O)c1cc(SC)ccc1Cl,inactive,–
Cc1cccc(NC(=O)N2CCC(CN3CCc4ccccc4C3)CC2)c1C,inactive,–
COc1cccc(N2CCN(C(=O)CCCCCn3c(=O)[nH]c4ccccc4c3=O)CC2)c1,inactive,–
Cc1cccc(NC(=O)c2nc(S(=O)(=O)Cc3ccccc3)ncc2Cl)c1,10 µM (active),–
CCCc1nc2scc(-c3ccc(C)cc3)c2c(=O)n1N,inactive,–
O=c1c(CN2CCOc3ccc(CN4CCC(Oc5cccnc5)CC4)cc3C2)coc2ccccc12,inactive,–
CC(C)S(=O)(=O)c1oc(-c2ccc(F)cc2)nc1S(=O)(=O)c1ccc(F)cc1,31.6 µM (active),–
COCCn1c(=O)c(C)nc2cnc(N(C)C)nc21,inactive,–
CCCCn1c(SCC(=O)N2CCCC2=O)nc2cc(S(N)(=O)=O)ccc21,inactive,–
O=c1c(CCc2ccccc2)nc2cncnc2n1C1CC1,inactive,–
O=c1c(-c2ccc(F)cc2)nc2cnc(N3CCNCC3)nc2n1Cc1cccs1,inactive,–
O=C(Nc1ccccc1Cl)/C(Cl)=C(\Cl)S(=O)c1ccccc1 (stereo not given),7.08 µM (active),–
CCc1ccc(-c2nn(-c3ccccc3)cc2CSC(=N)N)cc1,39.8 µM (active),–
CC1(C)CCSC(/C=C/c2ccccc2)=N1,14.1 µM (active),–
Cc1cccc(-n2c(SCC(N)=O)nc3c(oc4ccccc43)c2=O)c1,inactive,–
O=C(c1cccc(F)c1)N1CCC2(CC1)CCN(c1ccccc1)CC2,inactive,–
CCN1CCN(C(=O)CCN2C(=O)c3ccccc3C2=O)CC1,inactive,–
COCC(C)NS(=O)(=O)c1ccc(N2CCCCS2(=O)=O)cc1 (stereo not given),inactive,–
COCCCNC(=O)c1ccc(-c2c(C)noc2C)c2ccoc12,inactive,–
COCCCN1C(=O)c2ccc(C(=O)Nc3ccc(OC)cc3OC)cc2C1=O,inactive,–

Compound,Potency,"activity change, negative = inhibition"
CCCCn1c(=O)c2oc3ccccc3c2n(CC(=O)Nc2ccccc2OC)c1=O,inactive,–
CCOc1ccc(C(=O)Nc2ccc3nc4c(c(Nc5ccccc5OC)c3c2)CCCC4)cc1,inactive,–
CNc1ccc(-c2nc(-c3ccccc3C)no2)cc1[N+](=O)[O-],inactive,–
Cc1ccc(-c2nc(C#N)c(NCCCn3ccnc3)o2)cc1,inactive,–
CCCNC(=O)c1ccc(Cn2c(SCC(N)=O)nc3ccccc3c2=O)cc1,inactive,–
Cc1c(C(=O)OC(C)C)sc(NC(=O)c2cccnc2)c1C#N,inactive,–
O=C(c1csnn1)N1CCC[C@@]2(CCN(Cc3nccs3)C2)C1,inactive,–
O=C(c1ccccc1)N1CCN(c2cc(-c3ccccc3)nc3cc(-c4cccc(Cl)c4)nn23)CC1,25.1 µM (active),–
CCOc1ccc(NC(=O)CN(Cc2ccccc2)S(=O)(=O)c2ccc(Cl)cc2)cc1,inactive,–
COc1ccc(CNC(=O)c2ccc(-c3cccnc3)c3ccoc23)cc1OC,22.4 µM (active),–
Cc1noc(C)c1-c1cc(NCc2cccnc2)ncn1,inactive,–
CC1CCN(S(=O)(=O)c2ccc3c(ccn3CC(=O)O)c2)CC1,inactive,–
CCCCC/C=C\CC1OC1CCCCCCCC(=O)O (stereo not given),–,-2.3% [at 0.463 µM] (inactive)
COc1ccc(C(=O)NCc2ccc(Cl)cc2)cc1S(=O)(=O)N1CCCC1,inactive,–
CCc1ccccc1NC(=O)CSc1nc(C)c(C(=O)Nc2ccccc2)c(-c2ccc(Cl)cc2)c1C#N,inactive,–
CC1CCCCC1NC(=O)c1cc(=O)[nH]c2ccccc12 (stereo not given),inactive,–
CCN(CCCCOC(=O)c1ccc(OC)c(OC)c1)C(C)Cc1ccc(OC)cc1 (stereo not given),inactive,–
Cc1ccnc(NS(=O)(=O)c2ccc(NC(=O)c3ccc(S(=O)(=O)N4CCOCC4)cc3)cc2)n1,inactive,–
CC(C)NC(=O)N1CC[C@@]2(CCCN(C(=O)c3cccc(F)c3)C2)C1,inactive,–
CCOC(=O)c1c(SCC(=O)Nc2cccc(C)c2C)nc(=O)[nH]c1C,inactive,–
COc1cccc(-n2cc(C(=O)NCc3cccc(Cl)c3)c3ccccc3c2=O)c1,inactive,–
O=C(Nc1ccccc1Cl)N1CCC(CN2CCCCC2)CC1,inactive,–
CC(=O)N1CCC2(CCCN(c3ncccn3)C2)CC1,inactive,–
CCOc1ccc(N(Cc2ccccc2)C(=O)c2nc(S(C)(=O)=O)ncc2Cl)cc1,15.8 µM (active),–
CCn1c(C)c(C)c2cc(C(=O)N3CCN(c4cccc(C)c4C)CC3)ccc21,inactive,–
